A selection: hits, their analogues and other compounds. The true share with any hit is near 14%.
A350 autofl = compounds fluorescent in Alexa 350 spectral region | Compound autofluorescence, 340/450 nm, Alexa 350 dye-equivalents; stronger effect = higher value | max dye-equivalent concentration, M | 59,000 tested, 11% active | AID 590; in the data active means max dye-equivalent concentration above about 10 nM; inconclusive means mostly about 1.1 nM to 9.6 nM
HSD17B inhib = blocks hydroxysteroid 17-beta dehydrogenase activity | 75,000 tested, 7.6% active | Potency, µM (top dose mostly 57.1 µM), for inactives: top-dose activity change, negative = inhibition, usual class: inhibitors | AID 893 | recombinant HSD17B10, NADH fluorescence kinetic | Q99714;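 further: the protocol describes HADH2 (HSD17B10) and not the HSD17B4 of the title; potency means the concentration at half of the fitted maximal effect; on the % scale 0 is the no-effect control and ±100 the full control effect; nearly all actives have a fitted effect of over 70% in size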
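His-tagged E. coli-expressed HADH2 at 20 nM in 100 mM Tris-HCl pH 9.0 with 0.01 % Tween-20, preincubated 15 min with compound at room temperature. Reaction with 1 mM NAD+ and 90 uM beta-hydroxybutyryl coenzyme A; NADH fluorescence (360/450 nm) read kinetically over 4 min, last minus first point.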
CRE-bla Fsk = modulators of forskolin-stimulated CRE signaling in CHO cells; CHO CRE-bla reporter (cAMP response element driving beta-lactamase), forskolin EC10, beta-lactamase ratio; AID 662; 71,000 tested, 2.5% active; Potency, µM (titrated, usually from 38.2 µM), for inactives: top-dose activity change, negative = inhibition, hits mostly activators; active means well fitted activation curve with a large enough effect in the signal ratio, with a control signal flat, not every such curve was filed as active; inconclusive means small, poorly fitted or top-dose-only effect, or effect the other way, or a change in a side signal; the % refers to the signal ratio; further: potency means the concentration at half of the fitted maximal effect; % of control where 0% means no effect
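CRE-bla CHO cells stimulated with EC10 NKH 477 (water-soluble forskolin) and compound titrations, 3 h at 37C; beta-lactamase read with CCF4 after 2 h at room temperature. Activity from 460/530 nm emission ratio, AC50 values for positive or negative modulation.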
HADH2 inhib = inhibitors of human HADH2 dehydrogenase | Q99714 | recombinant HADH2, NADH fluorescence, beta-hydroxybutyryl-CoA | Potency, µM (series often up to 57.1 µM), for inactives: at the top dose activity change, negative = inhibition, usual class: inhibitors | 73,000 tested, 3.4% active; further: potency means the concentration at half of the fitted maximal effect; on the % scale 0 is the no-effect control and ±100 the full control effect; nearly all actives have a fitted effect of over 60% in size
Target sequence (Q99714 whole entry, looked up, one chain of several): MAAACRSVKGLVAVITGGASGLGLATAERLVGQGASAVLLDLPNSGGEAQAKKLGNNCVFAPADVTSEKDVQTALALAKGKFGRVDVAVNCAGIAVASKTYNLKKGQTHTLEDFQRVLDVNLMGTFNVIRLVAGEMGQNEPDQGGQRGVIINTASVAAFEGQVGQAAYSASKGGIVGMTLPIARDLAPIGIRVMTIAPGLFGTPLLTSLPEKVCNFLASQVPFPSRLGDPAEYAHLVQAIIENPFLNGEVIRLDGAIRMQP
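NADH fluorescence (ex 360/em 450 nm) read every 30 s for 4 min; activity taken as last-minus-first time point difference. Enzyme 20 nM, NAD+ 1 mM, beta-hydroxybutyryl-CoA 90 uM, pH 9.0 Tris buffer.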
4MU fluor = compounds fluorescent in 4-MU spectral region; max dye-equivalent concentration, M; AID 589; 59,000 tested, 11% active; compound autofluorescence, 340/450 nm, 4-MU equivalents; stronger effect = higher value; in the data active means max dye-equivalent concentration above about 10 nM; inconclusive means mostly about 1.1 nM to 9.6 nM
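Intrinsic fluorescence at 340/450 nm (ex/em) was read after 15 min at room temperature in pH 8.0, 100 mM Tris. Each compound concentration expressed as 4-MU-equivalent concentration from a six-point 4-MU standard series on each plate.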
AID923 = qHTS Assay for Allosteric/Competitive Inhibitors of Caspase-1: Spectroscopic Profiling in AFC Spectral Region | compound fluorescence, AFC spectral region (405/520 nm) | 75,000 tested, 1.1% active | Potency, µM (titrated, usually from 57.5 µM), for the others: top-dose fluorescence increase, usual class: activators; further: potency means the concentration at half of the fitted maximal effect; 0% is about no effect
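Baseline compound fluorescence (AFC region, 405 nm ex/520 nm em) taken from the intercept of kinetic reads with 50 nM caspase-1 and 5 uM Ac-WEHD-AFC; normalized to an on-plate AFC standard curve; compounds titrated up to 57 uM.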
* marks the source's active call; other numbers are inactive results; [ ] = remark or other dose. Unless noted, the call rests on the fitted dose curve; in most records, active means well fitted curve in the direction sought with a large enough effect; inconclusive means small, poorly fitted or top-dose-only effect, or another doubt; inactive means no such curve, though single readings can be large; an effect the other way counts as inactive or inconclusive.

Screening Cc1ccc2c(c1)N[C@H](c1ccc(C(=O)O)cc1)c1cccn1-2 returned A350 autofl 5.6e-08M*, HSD17B inhib inconclusive, CRE-bla Fsk 1%[7.6 µM], HADH2 inhib -9%[11.4 µM], 4MU fluor 5e-08M* and AID923 2%[11.5 µM].
Screening CCOC(=O)CNC(=O)CSc1ncnc2c1cnn2Cc1ccccc1 returned A350 autofl inconclusive, HSD17B inhib 0%, CRE-bla Fsk inconclusive, HADH2 inhib -1%, 4MU fluor inactive and AID923 1%.
`Cc1sc2nc(-c3ccco3)oc(=O)c2c1C` gave A350 autofl 1.8e-07M*, HSD17B inhib -29%, CRE-bla Fsk inconclusive, HADH2 inhib -21%, 4MU fluor 1.4e-07M* and AID923 3%.
`CSc1ccc(Cl)c(C(=O)NCc2ccco2)c1` gave HSD17B inhib -10%, CRE-bla Fsk -2%, HADH2 inhib -7% and AID923 1%.
CCN(CC)S(=O)(=O)c1ccc(NC2c3ccccc3C(=O)N2Cc2ccc3c(c2)OCO3)cc1 (stereo unspecified) was read as HSD17B inhib 6%, CRE-bla Fsk 14%, HADH2 inhib -6% and AID923 0%.
For Cc1ccsc1C1NC(=O)c2ccccc2N1 (stereo unspecified) the results were A350 autofl 1.2e-06M*, HSD17B inhib 32µM*, CRE-bla Fsk 0%, HADH2 inhib inconclusive, 4MU fluor 8.7e-07M* and AID923 2%.
`CCCC(=O)Nc1cc(C)c(NC(=O)c2ccncc2)cn1` gave A350 autofl inactive, HSD17B inhib -2%, CRE-bla Fsk 4%, HADH2 inhib -11%, 4MU fluor inactive and AID923 -2%.
`CCc1ccc(CCC(=O)Nc2nccs2)o1` gave A350 autofl inactive, HSD17B inhib -8%, CRE-bla Fsk inconclusive, HADH2 inhib -6%, 4MU fluor inactive and AID923 -2%.
`CN1CCc2c(cc(O)c(O)c2Cl)[C@H](c2cccc(Cl)c2)C1` gave A350 autofl inactive, HSD17B inhib 25µM*, CRE-bla Fsk -3%, HADH2 inhib 1µM*, 4MU fluor inactive and AID923 0%.
For CCOc1ccc(NC(=O)c2ccncc2)cc1 the results were A350 autofl inactive, HSD17B inhib 0%, CRE-bla Fsk -14%, HADH2 inhib 5%, 4MU fluor inactive and AID923 0%.
For CCc1c(C)nc2[nH]nc(-c3ccccc3)n2c1=O the results were HSD17B inhib 32µM*, CRE-bla Fsk 5%, HADH2 inhib 9% and AID923 1%.
Cc1noc(C)c1-c1nc(N(C)C)c2ccccc2n1 was read as A350 autofl inactive, HSD17B inhib inconclusive, CRE-bla Fsk inconclusive, HADH2 inhib 4µM*, 4MU fluor inactive and AID923 1%.
`COc1cccc(OCc2nnc(SC)n2C)c1` gave A350 autofl inactive, HSD17B inhib 9%, CRE-bla Fsk -4%, HADH2 inhib -5%, 4MU fluor inactive and AID923 0%.
`O=c1[nH]c2cc(Cl)ccc2c(O)c1-c1cccc(Oc2ccccc2)c1` gave HSD17B inhib 32µM*, CRE-bla Fsk inconclusive, HADH2 inhib -13% and AID923 -3%.
For O=C(OCC(=O)N1CCOCC1)c1ccc[nH]c1=O the results were A350 autofl inactive, HSD17B inhib -5%, CRE-bla Fsk inconclusive, HADH2 inhib 4%, 4MU fluor inactive and AID923 -1%.
Cc1sc2nnn(CC(=O)N3CCN(C(=O)c4ccco4)CC3)c(=O)c2c1C was read as A350 autofl 1e-07M*, HSD17B inhib inconclusive, CRE-bla Fsk 8%, HADH2 inhib inconclusive, 4MU fluor 7e-08M* and AID923 9%.
`COC(=O)c1cc(OC)c(=O)c2c(OC)c(OC)ccc2c1` gave HSD17B inhib -1% and AID923 1%.
For Cc1nnc(NCc2ccco2)c2ccccc12 the results were A350 autofl inactive, HSD17B inhib 5%, CRE-bla Fsk -5%, HADH2 inhib 5%, 4MU fluor inactive and AID923 -1%.
OC1CCC2Cc3ccccc3N=C12 (stereo unspecified) was read as HSD17B inhib -13% and AID923 -3%.
CC(=O)OC[C@@H]1O[C@@H](O/N=C2/C[C@@H](O)[C@@H](O)[C@@H]3[C@H]4C(=O)N(c5ccc(F)cc5F)C(=O)[C@@H]4CC[C@@H]23)[C@H](OC(C)=O)[C@H](OC(C)=O)[C@@H]1OC(C)=O was read as HSD17B inhib 2%[11.4 µM], HADH2 inhib 4%[11.4 µM] and AID923 3%[11.5 µM].
Screening COc1cc(OC)cc(-c2nc(-c3ccccc3OC)no2)c1 returned A350 autofl inactive, HSD17B inhib 5%, CRE-bla Fsk 17%, HADH2 inhib 7%, 4MU fluor inactive and AID923 8%.
`Nc1ncnc2nc(-c3ccc(C[P+](c4ccccc4)(c4ccccc4)c4ccccc4)cc3)[nH]c12` gave A350 autofl inactive, HSD17B inhib -28%[11.4 µM], CRE-bla Fsk 7%[7.6 µM], HADH2 inhib 4%[11.4 µM], 4MU fluor inactive and AID923 -2%[11.5 µM].
For CC(=O)Oc1ccc(-c2nc(-c3cccnc3)no2)cc1 the results were A350 autofl inactive, HSD17B inhib 5%, CRE-bla Fsk 4%, HADH2 inhib -10%, 4MU fluor inactive and AID923 0%.
`CCSc1nnc(-c2ccc(OC)cc2)o1` gave A350 autofl inactive, HSD17B inhib 4%, CRE-bla Fsk 2%, HADH2 inhib -5%, 4MU fluor inactive and AID923 -1%.
`CCC(=O)N/C(N)=N/c1nc(C)c2cc(OC)ccc2n1` gave HSD17B inhib 20µM*, CRE-bla Fsk 8%, HADH2 inhib 17% and AID923 4%.
Screening O=C(Nc1ccccc1-c1nnn(CC(=O)N2CCCc3ccccc32)n1)c1ccco1 returned A350 autofl inactive, HSD17B inhib 32µM*, CRE-bla Fsk 29%, HADH2 inhib -11%, 4MU fluor inactive and AID923 0%.
`COc1ccc2c(c1)c1ccccc1n2C` gave A350 autofl 3.9e-08M*, HSD17B inhib 25µM*, CRE-bla Fsk 0%, HADH2 inhib inconclusive, 4MU fluor 4.6e-08M* and AID923 1%.
